Data on eight molecules can be found in PubChem BioAssay (Tox21).

Several values for one entry are separate records, joined by “and”; a condition that tells them apart may be missing. Equal values may be shown once. A structure can be active in one record and inactive in another. Activity calls are given as the source filed them. Unless noted, the call rests on the fitted dose curve; in most records, active means well fitted curve in the direction sought with a large enough effect in the repeat runs; inconclusive means weak or mixed curves; inactive means no such curve, though single readings can be large; an effect the other way counts as inactive or inconclusive.

A short description of assay [1]: qHTS assay to identify small molecule antagonists of the thyroid receptor (TR) signaling pathway - cell viability counter screen (AID 743064). Further: nearly all actives have a fitted effect of over 50% in size. Further: potency means the concentration at half of the fitted maximal effect. The gist of the method:
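Viability of T3-stimulated (1 nM final) GH3.TRE-Luc cells is measured by CellTiter-Fluor fluorescence after 23.5 h compound exposure at 37 °C plus 30 min reagent incubation.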
(Quantitative high-throughput screening tests each substance at several concentrations.)

The nature of assay [2]: qHTS assay to identify small molecule antagonists of the thyroid receptor (TR) signaling pathway (AID 743065). Further: potency means the concentration at half of the fitted maximal effect; nearly all actives have a fitted effect of over 55% in size. The gist of the method: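 GH3.TRE-Luc rat pituitary cells carrying two TR response elements driving luciferase were plated for 4 h, given compound plus 1 nM T3 (final), and incubated 23.5 h at 37 C. ONE-Glo luminescence measured reporter inhibition; CellTiter-Fluor fluorescence tracked cytotoxicity.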

Assay [3] concerns the target Estrogen receptor (Homo sapiens) (UniProt P03372). Kind of assay: qHTS assay to identify small molecule antagonists of the estrogen receptor alpha (ER-alpha) signaling pathway (AID 743069; active means well fitted curve in the direction sought with a large enough effect in the signal ratio in the repeat runs, not every such curve was filed as active; inconclusive means weak or mixed curves, or effect the other way; inactive means no such curve, though single readings can be large or run the other way; the % refers to the signal ratio; further: potency means the concentration at half of the fitted maximal effect). The gist of the method:
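Screening used a UAS-driven beta-lactamase reporter integrated into HEK293 cells expressing ER-alpha, stimulated with 17beta-estradiol alongside test compounds over 18 hr at 37C; signal came from LiveBLAzer B/G FRET fluorescence.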

The nature of assay [4]: qHTS assay to identify small molecule antagonists of the estrogen receptor alpha (ER-alpha) signaling pathway - cell viability counter screen (AID 743074; calls by dose curve; further: nearly all actives have a fitted effect of over 45% in size; further: potency means the concentration at half of the fitted maximal effect).
Assay [5] deals with Estrogen receptor (Homo sapiens) (UniProt P03372). Description: qHTS assay to identify small molecule agonists of the estrogen receptor alpha (ER-alpha) signaling pathway (AID 743075; calls by dose curve).
Sequence of Estrogen receptor (Homo sapiens) (P03372 whole entry, looked up): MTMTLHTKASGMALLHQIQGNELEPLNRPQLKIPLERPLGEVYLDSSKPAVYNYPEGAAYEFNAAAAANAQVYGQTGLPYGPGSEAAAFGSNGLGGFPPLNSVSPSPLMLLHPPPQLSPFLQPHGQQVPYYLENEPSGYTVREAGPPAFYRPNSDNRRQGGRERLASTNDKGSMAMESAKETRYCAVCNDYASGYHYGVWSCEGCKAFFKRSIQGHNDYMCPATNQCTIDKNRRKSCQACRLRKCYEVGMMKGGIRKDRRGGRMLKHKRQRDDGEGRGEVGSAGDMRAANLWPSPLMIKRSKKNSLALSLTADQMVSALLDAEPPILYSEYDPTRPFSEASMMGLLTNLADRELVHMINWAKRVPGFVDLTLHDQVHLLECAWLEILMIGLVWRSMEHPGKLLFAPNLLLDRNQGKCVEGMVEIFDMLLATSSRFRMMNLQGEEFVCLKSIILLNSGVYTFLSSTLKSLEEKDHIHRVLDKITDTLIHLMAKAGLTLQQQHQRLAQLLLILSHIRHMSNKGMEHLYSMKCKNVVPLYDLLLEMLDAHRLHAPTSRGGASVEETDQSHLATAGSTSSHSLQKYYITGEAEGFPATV
For assay [6] the target is unchanged. Description: qHTS assay to identify small molecule agonists of the estrogen receptor alpha (ER-alpha) signaling pathway using the BG1 cell line (AID 743079). Further: nearly all actives have a fitted effect of over 20% in size. As to conditions: BG1Luc4E2 cells, ERE-luciferase agonist, 22 h; activation: at 70.3 µM (top of the series).
Assay [7] in a line: qHTS assay to identify small molecule antagonists of the estrogen receptor alpha (ER-alpha) signaling pathway using the BG1 cell line - cell viability counter screen (AID 743081).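 Further: compound given together with 17beta-estradiol as the ER stimulus; nearly all actives have a fitted effect of over 45% in size.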 Further: potency means the concentration at half of the fitted maximal effect.
Assay [8] can be described thus: qHTS assay to identify small molecule that activate the aryl hydrocarbon receptor (AhR) signaling pathway - cell viability counter screen (AID 743086). Further: nearly all actives have a fitted effect of over 45% in size. Further: potency means the concentration at half of the fitted maximal effect. Put shortly: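 HepG2-AhR-luc (HG2L7.5c1) cells, 4000/well, were preincubated 5 h at 37C, exposed to compound in qHTS format for 24 hr at 37C, then given CellTiter-Fluor for 30 min; viability was read as fluorescence in the reporter wells.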

In assay [9] the target is Peroxisome proliferator-activated receptor gamma (Homo sapiens) (UniProt P37231). Kind of assay: qHTS assay to identify small molecule agonists of the peroxisome proliferator-activated receptor gamma (PPARg) signaling pathway (AID 743094; active means well fitted activation curve with a large enough effect in the signal ratio in the repeat runs, not every such curve was filed as active; inconclusive means weak or mixed curves, or effect the other way; inactive means no such curve, though single readings can be large or run the other way; the % refers to the signal ratio). The gist of the method: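 HEK293H PPARg-bla cells, 5 h settle at 37C/5% CO2; compound (DMSO) 17 h, 37C; B/G FRET substrate 1 h RT; fluorescence intensity read-out. qHTS format.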
Sequence of Peroxisome proliferator-activated receptor gamma (Homo sapiens) (P37231 whole entry, looked up): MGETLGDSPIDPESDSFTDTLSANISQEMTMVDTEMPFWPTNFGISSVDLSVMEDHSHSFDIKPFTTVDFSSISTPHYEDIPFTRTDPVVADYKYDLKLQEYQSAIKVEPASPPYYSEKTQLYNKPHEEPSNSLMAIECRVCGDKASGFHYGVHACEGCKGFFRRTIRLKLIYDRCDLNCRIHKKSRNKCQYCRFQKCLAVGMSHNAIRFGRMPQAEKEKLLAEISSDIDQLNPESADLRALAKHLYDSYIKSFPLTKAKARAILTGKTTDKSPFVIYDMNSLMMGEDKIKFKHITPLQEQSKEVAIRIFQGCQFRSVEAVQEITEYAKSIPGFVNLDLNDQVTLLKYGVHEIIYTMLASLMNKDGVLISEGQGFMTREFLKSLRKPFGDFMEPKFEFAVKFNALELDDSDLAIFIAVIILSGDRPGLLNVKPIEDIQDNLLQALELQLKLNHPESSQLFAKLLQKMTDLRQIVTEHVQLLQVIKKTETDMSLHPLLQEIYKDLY

Assay [10] in a line: qHTS assay to identify small molecule antagonists of the peroxisome proliferator-activated receptor gamma (PPARg) signaling pathway - cell viability counter screen (AID 743194). Further: nearly all actives have a fitted effect of over 55% in size. Further: potency means the concentration at half of the fitted maximal effect. Put shortly: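 PPARg-UAS-bla HEK293H cells were plated, rested 5 h at 37 C, then treated with compounds plus rosiglitazone (50 nM final) for 17 h at 37 C; viability was then read by CellTiter-Glo luminescence after 30 min at room temperature.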

Assay [11] in a line: qHTS assay for small molecule agonists of the antioxidant response element (ARE) signaling pathway (AID 743202; active means well fitted activation curve with a large enough effect in the signal ratio in the repeat runs, not every such curve was filed as active; inconclusive means weak or mixed curves, or effect the other way; inactive means no such curve, though single readings can be large or run the other way; the % refers to the signal ratio; further: potency means the concentration at half of the fitted maximal effect). Put shortly: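 Steps: seed ARE-bla HepG2 cells (2,000/well); incubate 5 h at 37 C; add compounds by pin tool; incubate 16 h at 37 C; add FRET substrate; read fluorescence after 2 h at RT.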
Assay [12] in a line: qHTS assay for small molecule agonists of the antioxidant response element (ARE) signaling pathway - cell viability counter screen (AID 743203; calls by dose curve; further: nearly all actives have a fitted effect of over 55% in size; further: potency means the concentration at half of the fitted maximal effect). Put shortly:
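Luminescence read-out (CellTiter-Glo, 30 min at room temperature) measured cell viability in the same wells as the ARE beta-lactamase reporter. HepG2 ARE-bla cells were treated with compounds for 16 hrs at 37C/5% CO2.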

The nature of assay [13]: qHTS assay to identify small molecule antagonists of the estrogen receptor alpha (ER-alpha) signaling pathway using the BG1 cell line (AID 743080; calls by dose curve;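 further: BG1 cells stimulated with 17beta-estradiol alongside compound; nearly all actives have a fitted effect of over 25% in size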). As to conditions: BG1Luc4E2 ERE-luciferase antagonist mode, luminescence; activity change, negative = inhibition: at 70.3 µM (top of the series). The gist of the method:
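Luciferase inhibition measured with ONE-Glo after 30 min at RT in BG1Luc4E2 cells given test compounds and 17beta-estradiol for 21.5 h at 37 C; CellTiter-Fluor viability read in the same wells beforehand.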

The target of the next assay is Aromatase (Homo sapiens) (UniProt P11511). Description: qHTS assay to identify aromatase inhibitors (AID 743083). Further: nearly all actives have a fitted effect of over 55% in size. Further: potency means the concentration at half of the fitted maximal effect.
Sequence of Aromatase (Homo sapiens) (P11511 whole entry, looked up): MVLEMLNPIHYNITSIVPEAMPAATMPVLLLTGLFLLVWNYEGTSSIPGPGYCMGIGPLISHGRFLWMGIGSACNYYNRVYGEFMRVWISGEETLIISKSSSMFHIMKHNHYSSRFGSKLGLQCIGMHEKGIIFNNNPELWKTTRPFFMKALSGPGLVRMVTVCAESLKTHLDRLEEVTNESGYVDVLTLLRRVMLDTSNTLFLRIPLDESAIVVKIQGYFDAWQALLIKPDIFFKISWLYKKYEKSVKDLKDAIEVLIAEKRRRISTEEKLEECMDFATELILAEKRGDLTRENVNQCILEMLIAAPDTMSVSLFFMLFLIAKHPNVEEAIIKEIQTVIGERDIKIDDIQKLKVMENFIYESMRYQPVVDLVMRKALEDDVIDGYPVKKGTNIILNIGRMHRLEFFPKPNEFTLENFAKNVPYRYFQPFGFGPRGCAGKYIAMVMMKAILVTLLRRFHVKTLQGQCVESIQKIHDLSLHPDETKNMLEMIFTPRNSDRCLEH
Assay [14] in a line: qHTS assay to identify aromatase inhibitors - cell viability counter screen (AID 743084). Further: potency means the concentration at half of the fitted maximal effect.
For assay [15], the target named is Aryl hydrocarbon receptor (Homo sapiens) (UniProt P35869). Kind of assay: qHTS assay to identify small molecule that activate the aryl hydrocarbon receptor (AhR) signaling pathway (AID 743085).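 Further: HG2L7.5c1 human HepG2 liver cells with stably integrated DRE-driven firefly reporter; nearly all actives have a fitted effect of over 15% in size.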 Put shortly:
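A multiplexed format paired cell viability (CellTiter-Fluor fluorescence) with AhR-dependent luciferase output (ONE-Glo luminescence) in the same wells of HepG2 DRE-luc cells after 24 h compound exposure at 37C.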

Assay [16] can be described thus: qHTS assay for small molecule activators of the heat shock response signaling pathway - cell viability counter screen (AID 743209). Further: nearly all actives have a fitted effect of over 50% in size. Further: potency means the concentration at half of the fitted maximal effect. The gist of the method:
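HSE-bla HeLa; 1500 cells/well; overnight 37 C, 5% CO2; compound 5 h 37 C; LiveBLAzer B/G substrate 2.5 h RT; CellTiter-Glo 30 min RT; luminescence.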

The subject of assay [17] is thyroid hormone receptor (rat, GH3 cells). Description: qHTS assay to identify small molecule agonists of the thyroid receptor (TR) signaling pathway (AID 743066; calls by dose curve).
Assay [18] concerns the target Peroxisome proliferator-activated receptor gamma (Homo sapiens) (UniProt P37231). Description: qHTS assay to identify small molecule antagonists of the peroxisome proliferator-activated receptor gamma (PPARg) signaling pathway (AID 743191; calls by dose curve; further: nearly all actives have a fitted effect of over 30% in size). The gist of the method: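 GeneBLAzer PPARg UAS-bla HEK293H cells carrying a UAS-driven beta-lactamase reporter were plated at 3000 cells/well, preincubated 5 h at 37C, then given compound for 17 h at 37C; LiveBLAzer B/G FRET substrate was read after 1 h at room temperature.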

A short description of assay [19]: qHTS assay for small molecule activators of the heat shock response signaling pathway (AID 743210; active means well fitted activation curve with a large enough effect in the signal ratio in the repeat runs, with a control signal flat, not every such curve was filed as active; inconclusive means weak or mixed curves; the % refers to the signal ratio;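 further: HeLa cells with beta-lactamase reporter driven by heat shock elements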). The gist of the method:
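Activation of heat shock element-controlled beta-lactamase expression is measured in HeLa cells by LiveBLAzer FRET fluorescence, with compound exposure lasting 5 h at 37 C and substrate loading 2.5 h at room temperature.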

Sequence of Aryl hydrocarbon receptor (Homo sapiens) (P35869 whole entry, looked up): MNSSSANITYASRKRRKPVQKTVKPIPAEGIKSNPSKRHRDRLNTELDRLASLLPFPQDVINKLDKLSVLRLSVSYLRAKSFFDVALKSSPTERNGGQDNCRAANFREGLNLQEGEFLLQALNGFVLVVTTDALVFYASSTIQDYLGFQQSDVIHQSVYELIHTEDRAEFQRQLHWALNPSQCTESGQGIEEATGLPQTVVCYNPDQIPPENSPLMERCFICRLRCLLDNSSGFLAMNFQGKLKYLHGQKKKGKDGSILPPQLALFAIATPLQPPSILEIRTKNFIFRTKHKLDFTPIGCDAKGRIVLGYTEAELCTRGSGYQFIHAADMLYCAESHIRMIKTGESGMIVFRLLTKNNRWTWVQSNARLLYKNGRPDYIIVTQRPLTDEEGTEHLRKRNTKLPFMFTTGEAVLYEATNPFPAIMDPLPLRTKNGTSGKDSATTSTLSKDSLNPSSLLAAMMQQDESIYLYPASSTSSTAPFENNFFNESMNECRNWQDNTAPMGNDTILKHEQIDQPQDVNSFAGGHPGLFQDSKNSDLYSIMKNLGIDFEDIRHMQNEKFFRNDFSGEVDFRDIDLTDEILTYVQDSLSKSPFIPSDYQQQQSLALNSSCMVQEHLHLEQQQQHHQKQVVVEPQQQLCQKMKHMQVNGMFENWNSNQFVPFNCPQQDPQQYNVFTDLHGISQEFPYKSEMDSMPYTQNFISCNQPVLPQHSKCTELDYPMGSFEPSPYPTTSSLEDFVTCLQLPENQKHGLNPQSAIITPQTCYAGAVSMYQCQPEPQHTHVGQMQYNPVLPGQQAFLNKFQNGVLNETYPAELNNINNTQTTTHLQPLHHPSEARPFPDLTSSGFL

Turning to `NC(=O)C(=O)N/N=C/c1ccc([N+](=O)[O-])o1`, the Potency is 26.6 µM (active) in assay [1], 21.1 µM (active) in assay [2] and 29.8 µM (active) in assay [11]. Further, the Potency result in assay [3], in [4], in [5], in [6], in [7] and in [8] was “inactive” in each case. The Potency result in assay [9], in [10] and in [12] was “inactive” each time.

For `CSc1ccc2c(c1)N(CCC1CCCCN1C)c1ccccc1S2` (stereo not given), the Potency was 7.5 µM (active) and 8.6 µM (active) in assay [1]; 7.5 µM (active) and 9.65 µM (active) in assay [2]; 23.9 µM [inconclusive] (active) in assay [3]; 54.7 µM (active) in assay [4]; “inactive and 68.3 µM (active)” in assay [7]; 27.2 µM (active) in the assay with Aromatase (Homo sapiens). Besides, the Potency in assay [14] was 21.6 µM (active); in assay [8], 27.2 µM (active); in [10], 38.7 µM (active) and 15 µM (active); in assay [12] it was 27.2 µM (active) and 23.7 µM (active); in assay [16], 54.7 µM (active) and 29.8 µM (active). In addition, the Potency result in assay [5], in assay [13] and in assay [15] was “inactive” each time.

As to `C=C1C(C)(C)[C@@]2(Cl)C(Cl)[C@]1(Cl)C(Cl)(Cl)C2(Cl)Cl` (stereo not given in full), the Potency was 26.8 µM (active) in assay [1], 23.9 µM (active) in assay [2], 60 µM (active) with Aromatase (Homo sapiens) and 7.56 µM (active) in assay [11]. For the same molecule, the Potency result in assay [17], in assay [7], in assay [15], in [8] and in assay [9] was “inactive” in each case.

For `CCCCCCCCCCOCC(O)CN` (stereo not given), the Potency in assay [1] was 5.96 µM (active); in assay [2], 9.44 µM (active); with Aromatase (Homo sapiens), 33.5 µM (active). Moreover, the Potency result in assay [3], in assay [4], in assay [6], in assay [13], in assay [7] and in assay [8] was “inactive” each time. Also, the Potency result in assay [18] was “inactive”.

For `CN(C)CCCN1c2ccccc2Sc2ccc(C(F)(F)F)cc21`, the Potency in assay [1] is 9.44 µM (active); in assay [2], 10.6 µM (active); in [8], 23.7 µM (active); in assay [12] it was 29.8 µM (active). Moreover, the Potency result (in assay [5]; in assay [13]; in assay [7]; in the assay with Aromatase (Homo sapiens); in [14]; in [15]) was “inactive” each time. Also, the Potency result in [16] and in assay [19] was “inactive” in each case.

As for `CCOC(=O)[C@@](C)(N)Cc1ccc(O)c(O)c1`, the Potency entry in assay [1], in assay [17], in assay [3], in assay [4], in [5] and in [6] was “inactive” each time. In addition, the Potency entry (in assay [13]; in assay [7]; with Aromatase (Homo sapiens); in assay [14]; in [15]; in [8]) was “inactive” throughout. For the same molecule, the Potency entry in [9], in [18], in assay [10], in assay [12], in assay [16] and in assay [19] was “inactive” throughout.

On to `CCCCOC(=O)C(C)CC` (stereo not given), for which the Potency result in [1], in assay [17], in assay [3], in assay [4], in assay [5] and in [6] was “inactive” throughout. Further, the Potency entry (in [13]; in assay [7]; with Aromatase (Homo sapiens); in assay [14]; in assay [15]; in assay [10]) was “inactive” each time. Further, the Potency entry in assay [11] and in [12] was “inactive” in each case.

Turning to `CCCCCCCCCCCCOC(=O)c1cc(O)c(O)c(O)c1`, the Potency in assay [1] was 3.05 µM (active) and 2.43 µM (active); in assay [3], 19.4 µM [inconclusive] (active); in [4] it was 49 µM (active); with Aromatase (Homo sapiens), 30.5 µM (active) and 27.3 µM (active); in assay [14], 30.5 µM (active) and 61.1 µM (active); in assay [10] it was 43.6 µM (active). The Potency was 68.3 µM (active) and 61.1 µM (active) in [12]; 13.7 µM (active) and 49 µM (active) in assay [16]. The Potency result in assay [17], in assay [15] and in assay [8] was “inactive” throughout.
